Bioassay records deposited in PubChem BioAssay by National Center for Advancing Translational Sciences (NCATS).
Most compounds without a hit are left out; they make up all but 11% or so of the library.
hNpr1 antagonist: Natriuretic polypeptide receptor (hNpr1) antagonism - Primary qHTS; Potency, µM (series often up to 46.3 µM), for the others: top-dose activity change, negative = inhibition, actives largely listed as inhibitors; Atrial natriuretic peptide receptor 1 (Homo sapiens), P16066; 76,000 compounds, 1.6% hits; AID 1347048, 2019; HEK293 hNpr1 GloSensor cGMP, ANP-stimulated luminescence; calls by dose curve; also: % is scaled to controls: 0 for no effect and ±100 for the full control effect; nearly all actives have a fitted effect of over 60% in size
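HEK293 cells stably expressing human Npr1 and cGMP GloSensor pGS-40F, loaded 2 h with 2% GloSensor reagent, given compound 30 min at room temperature. Luminescence read before and 20 min after 0.1 nM hNppA.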
NIH3T3 tox: Cytotoxic Profiling in NIH 3T3 Cell Line of Diverse Libraries Using Quantitative High-Throughput Screening; NIH 3T3 viability, CellTiter-Glo ATP luminescence, 48-72 h; Potency, µM (titrated, usually from 96.7 µM), for the others: at the top dose activity change, negative = cytotoxicity, hits mostly inhibitors; 94,000 compounds, 4.3% hits; also: % is scaled to controls: 0 for no effect and ±100 for the full control effect; nearly all actives have a fitted effect of over 55% in size
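Luminescent ATP readout (CellTiter-Glo, 10 min RT) after 48 or 72 hr compound exposure of NIH 3T3 cells seeded at 400 cells/well in 1536-well format; quantitative HTS.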
HEK cytotox: Cytotoxic Profiling in HEK 293 Cell Line of Diverse Libraries Using Quantitative High-Throughput Screening; AID 1345083, 2018; HEK 293 viability, ATP luminescence (CellTiter-Glo), 48-72 h; Potency, µM (top dose mostly 115 µM), for the others: at the highest dose activity change, negative = cytotoxicity, actives largely listed as inhibitors; 94,000 compounds, 6.6% hits; also: % is scaled to controls: 0 for no effect and ±100 for the full control effect; nearly all actives have a fitted effect of over 60% in size
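250 HEK 293 cells/well; compound by pintool; incubated 48 or 72 hr at 37 degree Celsius; CellTiter-Glo added, 10 min RT, luminescence imaged.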
FLuc inh-1: Firefly luciferase inhibition profiling of diverse chemical library using quantitative high-throughput screening; purified P. pyralis luciferase, luminescence, biochemical; Potency, µM (top dose mostly 115 µM), actives largely listed as inhibitors; 76,000 compounds, 2.5% hits; AID 1347043, 2019; also: % is scaled to controls: 0 for no effect and ±100 for the full control effect; nearly all actives have a fitted effect of over 65% in size
Target sequence (P08659 whole entry, looked up): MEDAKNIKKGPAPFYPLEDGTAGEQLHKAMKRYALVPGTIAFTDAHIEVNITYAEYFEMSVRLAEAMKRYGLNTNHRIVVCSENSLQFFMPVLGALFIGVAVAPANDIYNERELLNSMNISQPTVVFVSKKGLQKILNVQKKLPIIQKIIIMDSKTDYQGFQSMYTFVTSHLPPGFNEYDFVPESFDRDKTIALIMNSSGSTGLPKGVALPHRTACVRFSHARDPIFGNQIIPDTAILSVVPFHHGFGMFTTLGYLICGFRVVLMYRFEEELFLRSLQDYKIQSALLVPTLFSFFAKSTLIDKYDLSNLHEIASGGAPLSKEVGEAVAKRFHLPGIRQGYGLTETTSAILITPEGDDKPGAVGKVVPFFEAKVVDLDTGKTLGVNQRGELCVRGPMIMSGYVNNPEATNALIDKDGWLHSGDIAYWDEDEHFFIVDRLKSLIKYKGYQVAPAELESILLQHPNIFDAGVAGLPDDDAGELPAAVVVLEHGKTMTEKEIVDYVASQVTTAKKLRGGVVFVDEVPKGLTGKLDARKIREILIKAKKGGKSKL
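FLuc 10nM, D-luciferin 10uM, ATP 10uM, Mg acetate 10mM, Tris acetate pH 7.5, Tween/BSA; cpd qHTS; enzyme added last; CCD luminescence.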
FLuc SDR no ATP: Firefly luciferase (FLuc-C-HiBiT) SDR gain of signal screen - without ATP. Purified FLuc-C-HiBiT, Nano-Glo HiBiT luminescence, no ATP. AID 1963318, 2024. shares compounds with FLuc inh-1. 1,300 compounds, 7.8% hits. Potency, µM (series often up to 32.7 µM), inactives show at the highest dose activation (signal gain), hits mostly activators; also: nearly all actives have a fitted effect of over 55% in size
FLuc SDR ATP: Firefly luciferase (FLuc-C-HiBiT) SDR gain of signal screen - plus ATP; Potency, µM (top dose mostly 32.7 µM), inactives show top-dose activation (gain of signal), actives largely listed as activators; 1,300 compounds, 8.7% hits; AID 1963319, 2024; shares compounds with FLuc inh-1; purified FLuc-C-HiBiT + ATP, HiBiT complementation luminescence;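 also: signal reports ligand binding via conformational change of the enzyme rather than luciferase catalysis; % of control where 0% means no effect; nearly all actives have a fitted effect of over 55% in size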
FLuc inh-2: Firefly luciferase (FLuc-C-HiBiT) enzymatic inhibition screen - Functional assay | Potency, µM (highest dose often 32.7 µM), inactives show at the top dose activity change, negative = inhibition, most hits filed as inhibitors | purified FLuc-C-HiBiT enzyme, luciferin luminescence | 1,300 compounds, 42% hits | shares compounds with FLuc inh-1; also: % is scaled to controls: 0 for no effect and ±100 for the full control effect; nearly all actives have a fitted effect of over 70% in size
* = called active by the depositor; i = inactive; ? = inconclusive; . = not tested or not shown; [ ] = dose if it differs, or a comment. Unless noted, calls follow the shape of the dose curve; as a rule, active = well fitted curve in the direction sought with a large enough effect; inconclusive = small, poorly fitted or top-dose-only effect, or another doubt; inactive = no such curve, though single readings can be large; an effect the other way counts as inactive or inconclusive. Potency is read from the fitted curve at half-maximal effect.

SMILES	hNpr1 antagonist	NIH3T3 tox	HEK cytotox	FLuc inh-1	FLuc SDR no ATP	FLuc SDR ATP	FLuc inh-2
COc1ccccc1C(=O)NCCn1ccn2nc(-c3ccc(C)cc3C)cc2c1=O	-26%	?	?	10µM*	19%	13%	?
Cc1cn2nc(C(=O)NCCc3ccccc3)cc2c(=O)[nH]1	-21%	4%	-2%	10µM*	?	?	?
COc1ccc2cc(C3CN(C(=O)Cc4ccc(O)cc4)CCO3)ccc2c1 (stereo unspecified)	?	?	?	8.9µM*	21%	17%	?
Cc1ccc(CNC(=O)N2CCCC(Cn3cnc4cccnc43)C2)cc1 (stereo unspecified)	1%	-11%	?	i	.	.	.
O=C(NCCc1cccs1)C1CCN(C(=O)c2ncn3c2COC(c2ccccc2)C3)CC1 (stereo unspecified)	-7%	-6%	-9%	7.1µM*	13%	?	4.4µM*
Cc1nc(N2CCN(C(=O)COc3ccc(F)cc3)CC2)cc(C(F)(F)F)n1	-23%	?	?	i	.	.	.
Cc1noc(C)c1S(=O)(=O)N1CCC(OCc2noc(C3CCCO3)n2)CC1 (stereo unspecified)	.	?	-23%	.	.	.	.
CCOC(=O)c1ccc(NC(=O)Cn2c(-c3ccc(F)cc3)nc(C)c(CCO)c2=O)cc1	?	?	?	i	.	.	.
CC(C)Oc1cccc(-c2cccc(COc3cnc4c(ccn4CC(=O)O)c3)c2)c1	4%[70.6 µM]	-23%[138 µM]	?	11µM*	7%[49.3 µM]	5%[49.3 µM]	18µM*
Cc1ccc(-c2ncc3c(n2)OCCN(Cc2ccc(F)cc2F)C3=O)cc1	?	?	-22%[172 µM]	3.2µM*	12%[49.3 µM]	11%[49.3 µM]	-4%[49.3 µM]
COc1ccc(C(=O)Nc2cc(C)c(O)c(-c3nc4ccccc4s3)c2)cc1OC	.	.	.	.	21%	13%	?
O=C(O)c1ccc(-c2noc(-c3cccc(F)c3)n2)cc1	.	.	.	.	17%	?	5µM*
O=C(CCC1CCCN(Cc2cccn2-c2cccnc2)C1)Nc1ccccc1F (stereo unspecified)	-4%	-21%	-9%	i	.	.	.
COc1ccc(C(=O)N2CCOC3(CCN(C(=O)C(N)Cc4ccccc4)CC3)C2)cc1 (stereo unspecified)	.	i	2%	.	.	.	.
COCc1ccc2c(c1)c(OC(C)(C)C(=O)NCCc1ccccn1)nn2Cc1ccccc1	-11%	?	?	i	.	.	.
CC1CCCCC1Nc1ncnc2c1CN(C1CCNCC1)C(=O)CN2C (stereo unspecified)	.	-20%	-18%	.	.	.	.
COc1cccc(CC(=O)Nc2ccc(-c3nc4ccccc4s3)cc2Cl)c1	.	.	.	.	13%	9%	-9%
Cc1ccc(-c2cccc(CN3CCCC3C(=O)NC3CCCCC3)c2)cc1Cl (stereo unspecified)	.	-23%	-25%	.	.	.	.
CCCOC(=O)CSc1ncnc2sc3c(c12)CCC(C)C3 (stereo unspecified)	.	.	.	.	16%	11%	?
Cc1cnc(-c2ccccc2)n1CC1CCN(C(=O)C(C)c2ccccc2)CC1 (stereo unspecified)	-14%	-28%	?	i	.	.	.
Cc1cc(CN(C)c2cc(C3CC(N)C3)nc(N)n2)no1 (stereo unspecified)	-13%	i	1%	i	.	.	.
O=C(NCC1CC1)c1cn(C2CN(C(=O)Nc3ccc4c(c3)OCCO4)C2)nn1	2%	-6%	-19%	i	.	.	.
CCc1n[nH]c(CC2CCN(C(=O)Nc3ccc4c(c3)OCCO4)CC2)n1	-28%	i	3%	7.9µM*	21%	16%	?
COc1ccccc1CNC(=O)c1ccc2nc(N3CCCCC3)sc2c1	.	.	.	.	15%	12%	-14%
CCc1ccccc1Nc1nc(-c2cccc(OC)c2OC)no1	-20%	?	?	14µM*	21%	13%	?
SMILES	hNpr1 antagonist	NIH3T3 tox	HEK cytotox	FLuc inh-1	FLuc SDR no ATP	FLuc SDR ATP	FLuc inh-2
O=C(N[C@@H]1CN(Cc2ccccc2)C[C@H]1CO)c1cn[nH]c1	2%	-7%	-5%	i	.	.	.
COc1ccc(CN2C[C@H](O)C[C@H]2c2nc(-c3ccc(OC)cc3)no2)cc1	?	-30%[174 µM]	?	11µM*	-1%[49.3 µM]	1%[49.3 µM]	?
COc1ccc(NC(=O)Nc2nnc(C)s2)cc1	.	.	.	.	24%	13%	?
C[C@@]12C(=O)N(CC3CC3)c3ccccc3[C@@H]1[C@@H](C(N)=O)CN2C(=O)c1ccc(F)cc1	.	-21%[46.1 µM]	?	.	.	.	.
O=C(Nc1ccccc1)N1CCC(C(=O)N2CCC(c3nc4ncccc4[nH]3)CC2)CC1	.	-12%	i	.	.	.	.
O=C(C1CC1)N1CCC(C(=O)N2CCC(N3Cc4cccn4C3=O)CC2)CC1	.	-17%	-6%	.	.	.	.
O=C(Nc1ccc(F)c(Cl)c1)C1CCN(C(=O)c2ncn3c2COC(c2ccccc2)C3)CC1 (stereo unspecified)	?	i	7%	1.8µM*	13%	0.7µM*	0.99µM*
O=C(NC[C@H]1Cn2cc(-c3ccc4c(c3)OCCCO4)nc2CO1)c1ccc2c(c1)OCO2	-17%	-25%	?	10µM*	?	?	?
O=C(O)c1cccc(-c2noc(-c3cccc(C(F)(F)F)c3)n2)c1	.	.	.	.	?	0.039µM*	0.016µM*
CC(=O)N1CCc2ccc(C(=O)NC3CCCCCC3)cc21	14µM*	?	?	0.35µM*	?	11µM*	6.2µM*
COc1ccc(-n2nc(C)c([C@@H]3C=C[C@@H](NC(=O)Nc4cccc(C#N)c4)C3)c2C)cc1	?	?	89µM*	7.9µM*	13%[49.3 µM]	11%[49.3 µM]	?
CCCS(=O)(=O)N1CCC(Oc2nccnc2N2CCOCC2)C1 (stereo unspecified)	-3%	0%	15%	i	.	.	.
Cn1cc(-c2cnc(Nc3ccc(N4CCOCC4)cc3)c3c2CCO3)cn1	-18%[70.6 µM]	?	?	4µM*	?	?	14µM*
Cc1ccc(F)cc1-c1ccc(COc2ccc3c(cnn3CCC(=O)O)c2)cc1	-14%[70.6 µM]	?	?	22µM*	19%[49.3 µM]	12%[49.3 µM]	?
O=C(COc1ccc(Cl)cc1)Nc1ccc(O)c(-c2nc3ccccc3s2)c1	.	.	.	.	13%	9%	3%
COc1ccccc1-c1ccc(CN2CCC(NC(=O)N(C)C)C2)cc1 (stereo unspecified)	.	-20%	?	.	.	.	.
O=C(Nc1ccc(F)cc1)Nc1cccc(-c2ccc(N3CCOCC3)nn2)c1	?	?	?	0.89µM*	?	?	2µM*
